# The full list was thinned out, with hits kept by preference.
# ALOX12 inhib = blocks human 12-lipoxygenase activity. purified 12-hLO, xylenol orange hydroperoxide absorbance. 0.12% of 150,000 active. Potency, µM (highest dose often 57.1 µM), for inactives: top-dose activity change, negative = inhibition, hits mostly inhibitors; further: nearly all actives have a fitted effect of over 55% in size
#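 Xylenol orange chromogenic assay: hydroperoxide from 12hLO oxidises Fe(II), giving red-shifted Fe(III)-XO absorbance. Conditions: 150 nM enzyme, 40 uM arachidonic acid, 25 mM Hepes pH 7.0, 0.01% Triton X-100, 30 min, room temperature.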
# 15-hLO-2 inh = inhibitors of human 15-lipoxygenase 2 (ALOX15B). O15296. purified 15hLO-2, xylenol orange hydroperoxide absorbance. 0.56% of 110,000 active. Potency, µM (titrated, usually from 57.1 µM), for the others: at the highest dose activity change, negative = inhibition, usual class: inhibitors; further: nearly all actives have a fitted effect of over 60% in size
# Target sequence (O15296 whole entry, looked up): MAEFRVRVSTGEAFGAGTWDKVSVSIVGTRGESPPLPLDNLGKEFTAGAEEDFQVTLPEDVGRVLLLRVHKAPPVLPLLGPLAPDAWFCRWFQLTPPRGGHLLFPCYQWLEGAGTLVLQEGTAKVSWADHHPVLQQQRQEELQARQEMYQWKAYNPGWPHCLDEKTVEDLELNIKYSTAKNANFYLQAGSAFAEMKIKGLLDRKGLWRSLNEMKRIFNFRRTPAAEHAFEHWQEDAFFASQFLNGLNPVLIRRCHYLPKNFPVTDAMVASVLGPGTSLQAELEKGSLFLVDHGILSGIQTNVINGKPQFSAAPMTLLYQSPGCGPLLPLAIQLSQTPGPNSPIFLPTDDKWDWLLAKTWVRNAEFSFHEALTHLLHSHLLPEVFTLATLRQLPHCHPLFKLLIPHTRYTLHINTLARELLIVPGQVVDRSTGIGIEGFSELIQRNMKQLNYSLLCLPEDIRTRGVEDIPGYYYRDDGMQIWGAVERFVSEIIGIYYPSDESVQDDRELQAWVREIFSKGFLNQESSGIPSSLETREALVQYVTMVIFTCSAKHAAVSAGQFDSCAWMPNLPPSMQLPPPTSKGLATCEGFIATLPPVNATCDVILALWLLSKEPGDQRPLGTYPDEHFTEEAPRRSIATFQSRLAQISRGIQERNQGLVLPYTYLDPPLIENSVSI
#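 Purified human 15hLO-2 (50 nM) preincubated 15 min with compound, then 45 uM arachidonic acid for 90 min at RT in 25 mM Hepes pH 7.5, 0.01% Triton X-100. Hydroperoxide detected by Fe-xylenol orange; 573/405 nm absorbance ratio.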
# The depositor's hits bear a star; ? = inconclusive; · = not tested or not shown; ! = not confirmed by another sample; [ ] = remark or other dose. The call rests on the fitted dose curve; in most records, active means well fitted curve in the direction sought with a large enough effect; inconclusive means small, poorly fitted or top-dose-only effect, or another doubt; inactive means no such curve, though single readings can be large; an effect the other way counts as inactive or inconclusive. On the % scale 0 is the no-effect control and ±100 the full control effect; potency means the concentration at half of the fitted maximal effect.
SMILES,ALOX12 inhib,15-hLO-2 inh
[Cd+2].[Cl-].[Cl-],28µM*,·
Nc1cc(Cl)ccc1O,20µM*,-2%
CC[C@@H]1CN2CCc3cc(OC)c(OC)cc3[C@H]2C[C@@H]1C[C@H]1NCCc2cc(OC)c(OC)cc21,5%[25.6 µM],8%[25.6 µM]
CC1CCN(c2nc(-c3ccc(F)cc3)cc(C(F)(F)F)n2)CC1,-1%,33%
CCOC(=O)C1C(=O)N(C)C2(C)CC1c1ccccc1O2 (stereo not given),-6%,-6%
CCOP(=S)(NN(Cc1ccccc1)C(=O)c1ccccc1)OCC,13%,·
O=C(N/N=C/c1c(O)n(C2CC2)c(=S)[nH]c1=O)c1ccccc1O,-7%,·
Cc1cc(Cl)ccc1O,-2%,-3%
Cn1cnc(CCN)c1,-1%,-3%
O=[As](O)(O)c1ccc(Cc2ccc([As](=O)(O)O)cc2)cc1,-24%[11.4 µM],3.2µM*
Cc1ccc(-n2sc3ccccc3c2=O)cc1,7.9µM*,·
Nc1ccc(Cl)cc1N,-3%,4%
O=C1C=C2C=C[C@H]3C[C@@]2(O1)[C@H]1CCCCN31,1%[25.6 µM],2%[25.6 µM]
C=CCn1c(O)c(C(CC)=NCCC2=CCCCC2)c(=O)[nH]c1=O,-6%,-10%
CCCCC(=O)N/N=C/c1c(O)n(CC)c(=S)[nH]c1=O,2%,·
CN[C@@H](C)[C@@H](O)c1ccccc1,?,0.63µM*
Cc1ccc(N2C(=O)CC(=O)NC2=O)cc1,-15%,8%
CCN1C[C@@]2(OC(=O)c3ccccc3NC(C)=O)CCC(OC)[C@@]34C5CC6C(OC)C[C@@](O)(C(CC23)[C@@H]14)C5(O)C6OC (stereo not given in full),-3%,5%
CCC[N+](=O)[O-],-2%,0%
O=C1C=CC(=O)C=C1,-4%,-5%
C[C@@]12CCC(OS(=O)(=O)O)C[C@@H]1CCC1C2CC[C@]2(C)C(=O)CCC12 (stereo not given in full),-3%,5%
CN1C[C@@H](CS(=O)(=O)N(C)C)C[C@H]2c3cccc4c3c(cn4C)C[C@@H]21,-3%,4%
C=CCn1c(O)c(C=Nc2ccc(OC)cc2C)c(=O)[nH]c1=O,0%,-19%
CCCCC/C=C\C/C=C\C/C=C\C/C=C\CCCC(=O)NCCCC(=O)O,-9%[0.00818 µM],?
CCCCCCCCc1[se]c2ccccc2c1[Se]c1ccccc1,1%[0.00818 µM],-26%[0.0915 µM]
SMILES,ALOX12 inhib,15-hLO-2 inh
CNC(C)C(O)c1ccccc1 (stereo not given),1%,-5%
O=c1c2ccccc2nc(N2CCCC2)n1-c1ccccc1,-1%,-1%
c1ccc(Nc2ccc(Nc3ccccc3)cc2)cc1,13µM*,13µM*
COc1ccc2c(c1OC)CN1CCc3cc4c(cc3[C@H]1C2)OCO4,1%[25.6 µM],10%[25.6 µM]
COC(=O)[C@]1(C)CC[C@@]2(C)CC[C@@]3(C)C4=CC=C5C(=CC(=O)C(O)=C5C)[C@@]4(C)CC[C@@]3(C)C2C1 (stereo not given in full),?,4µM*
[Cl-].[Cl-].[Hg+2],5µM*,0.79µM*
O=C(NCP(=O)(O)O)c1cccnc1,-4%[11.4 µM],-8%[11.4 µM]
COC(=O)C(O)(c1ccc(NC(=S)NC(=O)c2ccccc2)cc1)C(F)(F)F (stereo not given),?,16µM*
CC1CCC2C(C)C(=O)OC3OC4(C)CCC1C32OO4 (stereo not given),6%,-2%
Nc1ccc([As](=O)(O)O)cc1,-2%,·
COC(=O)[C@@H]1c2cc3c(c(O)c2[C@@H](O)C[C@]1(C)O)C(=O)c1c(O)cc2c(c1C3=O)O[C@H]1O[C@@]2(C)[C@@H](O)[C@H](N(C)C)[C@H]1O,-1%[11.4 µM],-2%[11.4 µM]
O=C1C=CC(=O)C(Cl)=C1,?,11µM*
CC(C)CN(CC(C)C)c1ccc(C=C2C(=O)NC(=S)NC2=O)cc1[N+](=O)[O-],?,10µM*
CCC(C)N1C(=O)/C(=C\c2ccc(N3CCCCCC3)cc2)C(=O)NC1=S (stereo not given),-8%,·
O=c1c2ccccc2[se]n1-c1ccccc1,3.2µM*,0.63µM*
O=Nc1ccc(Nc2ccccc2)cc1,-15%,?
COc1ccc2c(c[n+](C)c3c4cc5c(cc4ccc23)OCO5)c1OC,?,13µM*
Oc1ccc(Cl)cc1Sc1cc(Cl)ccc1O,-28%[11.4 µM],16µM*
COC(=O)C(O)(c1ccc(NC(=O)Oc2ccccc2)cc1)C(F)(F)F (stereo not given),2%,·
CCCCC/C=C\C/C=C\C/C=C\C/C=C\CCCC(=O)NCC(=O)O,3%[0.00818 µM],10µM*!
